Consider 39 sequences from paper PMC5913336, “True equilibrium measurement of transcription factor-DNA binding affinities using automated polarization microscopy”.

The target in the assay is T1, EcR (Drosophila melanogaster, UniProt P34021 251-348).
T1 sequence: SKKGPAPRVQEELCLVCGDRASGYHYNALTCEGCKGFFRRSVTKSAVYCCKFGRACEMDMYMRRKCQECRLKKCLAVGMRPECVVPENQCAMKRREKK
Description: FP; 33 mM phosphate pH 7.0, 90 mM NaCl, 0.01% Tween 20, 0.1 mM DTT, 0.5% agarose; room temperature. The conditions noted are these: tags: N-GST (pGEX-6P-1, kept); dsDNA, one strand shown.
As for GAATCACCCCTAC, the binding signal is 9.57 Kd / Kd of best base at the position.

Consider GATTGACCCCTAC, for which the binding signal was 1.87 Kd / Kd of best base at the position. As for GCATGACCCCTAC, the binding signal was 2.1 Kd / Kd of best base at the position. Regarding GAATGTCCCCTAC, the binding signal was 6.26 Kd / Kd of best base at the position. On the same count and under the same terms, next, GAATGACCCCTCC: 1.29 Kd / Kd of best base at the position; GAATTACCCCTAC: 11.6 Kd / Kd of best base at the position.

Consider GAAGGACCCCTAC, for which the binding signal is 10 Kd / Kd of best base at the position. Still for that read-out and setting: next, GAATGACCCGTAC: 2.06 Kd / Kd of best base at the position. The same measure, in the same setting: the result for GAATGACCCCTAG reads 1.29 Kd / Kd of best base at the position; that for GAGTGACCCCTAC, 1.99 Kd / Kd of best base at the position. Regarding CAATGACCCCTAC, the binding signal was 1.8 Kd / Kd of best base at the position.

For GAATGACTCCTAC, the binding signal is 7.37 Kd / Kd of best base at the position.

In the case of GAATGACCCCTAT, the binding signal was 1.25 Kd / Kd of best base at the position. As for TAATGACCCCTAC, the binding signal is 1.83 Kd / Kd of best base at the position. The same measure, in the same setting: next, GAATGACCGCTAC: 2.37 Kd / Kd of best base at the position.

Sequence GAATGACCCCTAC returned a Kd of about 23.7 nM. Take GAATGCCCCCTAC: the binding signal was 3.38 Kd / Kd of best base at the position. Regarding GAATGACCACTAC, the binding signal is 5.04 Kd / Kd of best base at the position. As for GAATGACCCCTAA, the binding signal was 1.25 Kd / Kd of best base at the position. On the same count and under the same terms, the result for GAATGACCCCGAC reads 1.46 Kd / Kd of best base at the position.

GAACGACCCCTAC: the binding signal was 3.06 Kd / Kd of best base at the position. On to GAATGGCCCCTAC, for which the binding signal is 5.84 Kd / Kd of best base at the position. Still for that read-out and setting: the result for GAATGACCCCCAC reads 1.69 Kd / Kd of best base at the position; that for AAATGACCCCTAC, 1.94 Kd / Kd of best base at the position; that for GAATGACCCATAC, 2.6 Kd / Kd of best base at the position.

As for GAATGACGCCTAC, the binding signal is 19.5 Kd / Kd of best base at the position.

For the sequence GAATGACACCTAC, the binding signal is 4.55 Kd / Kd of best base at the position. Same read-out and setting: the result for GAATGACCCTTAC reads 1.59 Kd / Kd of best base at the position; that for GAAAGACCCCTAC, 8.21 Kd / Kd of best base at the position. With GAATGATCCCTAC, the binding signal was 9.3 Kd / Kd of best base at the position. Regarding GACTGACCCCTAC, the binding signal was 2.46 Kd / Kd of best base at the position. On the same count and under the same terms, the result for GAATAACCCCTAC reads 3.47 Kd / Kd of best base at the position; that for GAATGAACCCTAC, 1.84 Kd / Kd of best base at the position. On the same count and under the same terms, next, GAATGACCTCTAC: 1.03 Kd / Kd of best base at the position; GAATGACCCCTTC: 1.34 Kd / Kd of best base at the position. The same measure, in the same setting: the result for GAATGACCCCAAC reads 1.46 Kd / Kd of best base at the position. As to GGATGACCCCTAC, the binding signal is 1.78 Kd / Kd of best base at the position. Turning to GTATGACCCCTAC, the binding signal is 1.76 Kd / Kd of best base at the position. Consider GAATGACCCCTGC, for which the binding signal was 1.47 Kd / Kd of best base at the position.
